CBX7 inh: CBX7 inhibition, primary AlphaScreen. AlphaScreen His6-CBX7 / biotin-H3K27me3 peptide binding; stronger effect = lower value. normalised signal (fraction of DMSO) (test concentration not listed). 1.1% of 66,000 active. AID 1224903; in the data active means normalised signal below about 0.5
Target sequence (O95931 whole entry, looked up): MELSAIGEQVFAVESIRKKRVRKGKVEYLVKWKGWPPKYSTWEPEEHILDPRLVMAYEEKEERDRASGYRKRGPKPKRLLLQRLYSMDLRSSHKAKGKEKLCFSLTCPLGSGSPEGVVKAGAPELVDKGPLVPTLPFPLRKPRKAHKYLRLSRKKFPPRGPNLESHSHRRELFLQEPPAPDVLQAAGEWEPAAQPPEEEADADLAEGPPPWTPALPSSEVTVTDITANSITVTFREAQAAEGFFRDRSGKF
Hits are given with their value; 0 = inactive; ! = not confirmed by another sample. The entries come from a sample that favours hits as a whole.

SMILES	CBX7 inh
COC(=O)c1c(NC(=O)COc2cc(C)ccc2C)sc2c1CCCC2	0
Cc1nn(-c2ccc(OC(F)(F)F)cc2)c2c1C(=O)CC(C)(C)C2	0
COc1ccc(-n2cnc3cc(NC(=O)c4ccccc4)ccc32)cc1	0
O=C(Nc1nnc(-c2ccc(F)cc2)o1)c1ccc(S(=O)(=O)N2CCOCC2)cc1	0.00366
Cc1ccc(Nc2ncc(C(=O)N(C)CCc3ccccn3)c3ccccc23)cc1Cl	0
CC(C)(O)c1cnnn1-c1nonc1N	0
O=C(NCCCN1CCN(c2ccccc2F)CC1)c1cc2ccccn2n1	0
CCN(CC)c1ccc(C2Nc3ccccc3NC3=C2C(=O)CCC3)cc1 (centres undefined)	0
COc1ccc(-c2nnc(NC(=O)c3ccc(S(=O)(=O)N(C)Cc4ccccc4)cc3)o2)cc1	0.0078
O=C1c2ccccc2C(=O)N1c1cccc(-c2csc(Nc3ccc4c(c3)OCO4)n2)c1	0
Cc1cccc(CN2CCN(CC(=O)NC(C)c3ccccc3)C2=O)c1 (centres undefined)	0
CCCCCn1c(=O)[nH]c2cc(C(=O)NCc3ccc(Cl)cc3)ccc2c1=O	0
CCCOc1ccc(-c2nc(Oc3ccc(C(=O)OC)cc3)c3ccccc3n2)cc1	0
Cc1ccc(-c2noc(CN3CCN(c4ccc(F)cc4)CC3)n2)cc1	0
Cc1ccc(-c2csc(NC(=O)COc3cc(C)ccc3C(C)C)n2)cc1	0
COc1cc2c(cc1OC)C(c1cc(Br)ccc1F)NCC2 (centres undefined)	0
Cc1nc(C)c(-c2csc(Nc3ccc(C(=O)O)cc3)n2)s1	0
COC(=O)CNc1c(-c2ccccn2)nc2ccc(Br)cn12	0.0635
COc1ccc(-c2nc3ccccn3c2Nc2ccc3c(c2)OCCO3)cc1	0
CCN(CCNC(=O)c1cc(-c2cccnc2)nc2ccccc12)c1ccccc1	0.47
CCCN(CCC)S(=O)(=O)c1ccc(C(=O)Nc2nnc(-c3ccccc3Cl)o2)cc1	0
CCc1ccc(Nc2cc(C(=O)NCCOC)c3ccccc3n2)cc1	0
COc1ccc(N2CCN(C(=O)C3CCN(c4nc5ccccc5[nH]4)CC3)CC2)cc1	0
CCOC(=O)c1c(NC(=O)CN2CCN(Cc3ccccc3)CC2)sc2c1CCN(C(=O)OCC)C2	0
Cc1ccccc1N(C)C(=O)c1ccc2c(=O)n3c(nc2c1)CCCCC3	0
SMILES	CBX7 inh
Cn1c(CNc2cc(Cl)ccc2Cl)nc2ccccc21	0
Brc1ccc(Nc2nc(-c3ccc(I)cc3)cs2)cc1	0
CCOC(=O)N1CCc2c(sc(NCc3ccncc3)c2C(=O)Nc2cc(OC)ccc2OC)C1	0
O=C(Nc1ccc(Cl)c(Cl)c1)Nc1cccc2cccnc12	0
Cc1cc(C)n2c(Nc3ccccc3C)c(-c3cccnc3)nc2n1	0
Cc1ccc(CNC(=O)C2CCN(S(=O)(=O)c3ccccc3)CC2)cc1	0
CC(CNC(=O)C1CCN(c2nc3ccccc3[nH]2)CC1)c1ccccc1 (centres undefined)	0
Cc1ccc(C)c(CSc2nc3ccncc3n2Cc2cccc(F)c2)c1	0
CCN(CC)S(=O)(=O)c1ccc(C(=O)Nc2nnc(COC)o2)cc1	0.0237
Cc1ccc(S(=O)(=O)c2nc(C)oc2NCc2ccccc2)cc1	0
Cc1ccc(Nc2c(-c3ccc(N4CCOCC4)cc3)nc3sccn23)cc1C	0.49
Cc1ccc(CNc2ccc3c(c2)nc(C)n3C)cc1	0
CCNC(=O)CC1Sc2ccccc2NC1=O (centres undefined)	0
CCOc1ccc(Nc2nc(-c3ccc(Cl)c(Cl)c3)cs2)cc1	0
Cc1ccc2nsnc2c1NC(=O)c1cc(Br)ccc1Cl	0
O=C(Nc1nnc(-c2ccc(Cl)cc2Cl)s1)c1ccc(S(=O)(=O)N2CCCC2)cc1	0
CC(NC(=O)c1ccccc1F)C(c1cccs1)N1CCN(c2ccccc2)CC1 (centres undefined)	0
CCCn1cc(C2CC(=O)N(c3ccccc3C)C2=O)c2ccccc21 (centres undefined)	0.46
c1ccc(CNCc2nc3ccccc3[nH]2)cc1	0
O=C(NCc1ccncc1)C(=O)Nc1cccc2ccccc12	0
CC(C)CSc1oc(-c2ccccc2)nc1S(=O)(=O)c1ccc(F)cc1	0
Cc1ccc(-c2csc(Nc3ccc(Cl)cc3)n2)cc1C	0.31!
O=C(Cn1nc(Cc2cccnc2)c2ccccc2c1=O)NCc1cccc(Cl)c1	0
COc1ccc(CC(=O)N2CC(=O)Nc3ccc(C)cc3C2c2ccccc2)cc1OC (centres undefined)	0
O=C(Nc1nnc(-c2ccc(Cl)s2)o1)c1ccc(S(=O)(=O)N2CCCC2)cc1	0.0464
SMILES	CBX7 inh
Brc1ccc(NCc2nc3ccccc3n2CCOc2ccccc2)cc1	0
Cc1cccc(Nc2nc(-c3sc(N)nc3C)cs2)c1	0.48
CCOc1ccc(CNc2ccc3c(c2)ncn3CC)cc1	0
O=C(Nc1ccccc1-c1nc2ccccc2s1)c1ccccc1	0
CCOc1ccc(CC(=O)NCCc2cc3ccc(C)cc3[nH]c2=O)cc1	0
CCCNC(=O)c1ccc2c(c1)N(Cc1ccccc1)C(=O)c1ccccc1S2	0
N#Cc1nc(COc2ccc(Cl)cc2)oc1N1CCCCCC1	0.37
Cc1ccc2nc(-c3ccsc3)c(NC3CCCCC3)n2c1	0
C=CCn1c(=N)n(CCOc2ccc(Br)cc2)c2ccccc21	0
O=C(Nc1nnc(-c2cccs2)o1)c1ccc(S(=O)(=O)N2CCCC2)cc1	0.13
CCOc1ccc(N2C(=O)CC(NCCc3ccccn3)C2=O)cc1 (centres undefined)	0
Cc1c(C(=O)Nc2cccc(C(F)(F)F)c2)sc2ncn(Cc3ccccc3Cl)c(=O)c12	0
Cc1cc(C)c(OCC(O)Cn2cnc3ccccc32)c(C)c1 (centres undefined)	0.48
O=C(CN1C(=O)CSc2ccccc21)NCCCN1CCOCC1	0
CCOc1ccc2nc(N3CCCC(C(=O)N4CCC(C(N)=O)CC4)C3)sc2c1 (centres undefined)	0
OC(COc1ccc(F)cc1)Cn1c(CCc2ccccc2)nc2ccccc21 (centres undefined)	0
COC(=O)c1c[nH]n2c(NC3CCCCC3)c(-c3ccc(C)cc3)nc12	0
CC1CCCCC1NC(=O)C(C)C1Sc2ccccc2NC1=O (centres undefined)	0
O=C(CCNS(=O)(=O)c1ccc2c(c1)CCC(=O)N2)Nc1ccc(Br)cc1	0
COc1ccc(OC)c(Nc2nc(-c3ccc(C)cc3)cs2)c1	0
COc1ccc(Nc2c(-c3ccc(C)cc3)nc3sccn23)cc1OC	0
Fc1ccc(-c2sc(Nc3cccc(Cl)c3)nc2C(F)(F)F)cc1	0
O=C1c2ccccc2C(Nc2ccc(Cl)cc2Cl)N1c1cccnc1 (centres undefined)	0
CCn1c(C(=O)Nc2cc3c(cc2C(=O)OC)OCO3)cc2sc(Cl)cc21	0
Cc1ccc(NC2c3ccccc3C(=O)N2Cc2ccccc2Cl)cc1 (centres undefined)	0
Cc1ccc(NC(=O)CN(c2ccc(C)cc2)S(=O)(=O)c2c(C)nn(C)c2C)cc1	0
COc1ccc(CNC(=O)CCc2nc3sc4c(c3c(=O)[nH]2)CCCC4)cc1	0
COc1cc2c(cc1OC)C1C(C(=O)Nc3ccc(Cl)cn3)c3ccccc3C(=O)N1CC2 (centres undefined)	0

Screening data deposited in PubChem by Bradner/Qi Labs at DFCI.
